Our source for the survival values is PubChem BioAssay AID463173 (ICCB-Longwood Screening Facility, Harvard Medical School, 2010).

The whole screen tested about 52,000 compounds, of which about 1,700 (3.3%) were called active. The sample holds actives, similar compounds and a random draw of the others, so the mix is not that of the screen. A number with no mark means an inactive call. Cut-off read from the data, not from the text of the source: active = survival mostly below about 52% (no sharp cut-off); inactive = mostly above about 56%.

The test system of the assay is Wild type. As to the kind of experiment: S. aureus survival, RN4220 and DeltatarO strains – OD600, teichoic acid synthesis inhibitors, primary screen (AID 463173). Conditions: S. aureus RN4220 wild type/DeltatarO growth, OD600, 18 h, stronger effect = lower value, screened at 18.75 µg/mL (by protocol).
In the case of `CSc1ccc(CCNC(=O)c2cc(C)nc3c2c(C)nn3-c2ccccc2)cc1`, the survival is 124%.
In the case of `COc1ccc(C2=C(C)C(=NCc3ccc(OC(C)C)cc3)NS2(=O)=O)cc1` it was 86%; in that of `O=S(=O)(Nc1ccc(Br)cc1F)c1ccc2nc(-c3ccccc3)[nH]c2c1`, 71%; in that of `COc1ccc(NC(=O)c2cc3c([nH]c2=O)CC(c2ccccc2)CC3=O)cc1` (stereo unspecified), 63%.
Consider `CCCC(=O)Nc1cc(-c2nnc3c4ccccc4c(C)nn23)ccc1C`, for which the survival was 72%.
In the case of `O=C(NCc1ccccc1)c1ccc2c(c1)N(Cc1cccc(Cl)c1)C(=O)c1ccccc1S2(=O)=O`, the survival was 74%.
For `COc1ccc(Cn2c(CO)cnc2SCc2ccc(F)cc2)cc1`, the survival is -1% (active).
As to `O=S1(=O)c2ccccc2N(Cc2ccc(Cl)cc2)c2ccccc21`, the survival was 129%.
`CC(C)Oc1ccc(CNC(=O)c2ccccc2NC(=O)c2nsc3ccccc23)cc1`: the survival is 124%.
`c1ccc(-n2nc3ccc4nonc4c3n2)cc1`: the survival is 104%.
The same measure for `O=C(O)CCCn1c(=O)oc2ccccc21`: 99%; for `CC(=O)Nc1ccc(NC(=O)c2cc(-c3ccc4c(c3)OCCO4)on2)cc1`: 109%.
With `CCOC(=O)C1CCN(C(=O)Cn2ncc3c4ccccc4n(Cc4ccc(F)cc4)c3c2=O)CC1`, the survival is 80%.
In the case of `CC(C)CNS(=O)(=O)c1ccccc1` it was 120%; in that of `COc1cc(Cl)c(C)cc1NC(=O)c1cc2ccc3cccnc3c2[nH]1`, 73%; in that of `Cc1ccc(N(C)S(=O)(=O)c2c(-c3ccccc3)csc2C(=O)O)cc1`, 61%.
With `COc1ccc(-c2noc(CN3CCN(c4ccccc4OC)CC3)n2)cc1OC`, the survival is 83%.
`O=C(c1ccc2c(c1)N(Cc1ccc(Cl)cc1)C(=O)c1ccccc1S2(=O)=O)N1CCc2ccccc21`: the survival was 147%.
Take `CCc1cccc(-n2c(C)nc3c(cnn3-c3ccc(Cl)cc3)c2=O)c1`: the survival is -2% (active).
The same measure for `COc1cccc(CNC(=O)c2ccc3c(c2)N(C)C(=O)C2CCCCN32)c1` (stereo unspecified): 68%.
`Cc1ccc(C(=O)Nc2ccc(C(=O)O)cc2)cc1S(=O)(=O)Nc1ccccc1`: the survival is 73%.
Take `CCCCN(CC)CCCNC(=O)c1ccc2c(c1)NC(=O)CN2C`: the survival was 57%.
Regarding `O=C(NCc1ccc(F)cc1)c1cc(-c2ccc(Cl)cc2)n[nH]1`, the survival was 94%.
Consider `Cc1oc2ncn(CC(C)C)c(=O)c2c1C(=O)N1CCN(c2ccc(F)cc2)CC1`, for which the survival was 57%.
As for `Cc1ccc2occ(-c3cc(-c4ccc(F)cc4)nc4c3COc3ccc(F)cc3-4)c(=O)c2c1`, the survival was 76%.
The same measure for `Cc1ccc(CNC(=O)c2c[nH]n3c(=O)c(Cc4ccc(F)cc4Cl)c(C)nc23)cc1`: -15% (active).
In the case of `O=C(Nc1ccc(NC(=O)C2CC23CCC3)cc1)C1CC12CCC2` (stereo unspecified), the survival is 118%.
As to `CCCCCn1c(-c2ccc(OC)c(OC)c2)nc2ccccc21`, the survival was 1% (active).
The same measure for `COc1ccc(-c2noc(CSc3nc4ccc(C)cc4[nH]3)n2)cc1`: 47%.
For the molecule `O=C1CC(c2ccccc2)Sc2ccccc2N1Cc1ccc(F)cc1` (stereo unspecified), the survival was 16% (active).
In the case of `CC(=O)c1sc(NC(=O)c2c(-c3ccccc3)c(-c3ccccc3)nn(C)c2=O)nc1C` it was 54%; in that of `Cc1ccc(S(=O)(=O)N2Cc3ccccc3CC2C(=O)N(C)C)cc1` (stereo unspecified), 102%; in that of `Cc1cccc(OCCCn2c(CCNC(=O)C(C)(C)C)nc3ccccc32)c1`, 84%.
`CCCCOc1ccc(C2=NC(c3ccncc3)=Nc3ccc(Br)cc3N2)cc1`: the survival was -4% (active).
Consider `CCCCN1C(=O)C(O)(CC(=O)c2ccc(CC)cc2)c2cc(Br)ccc21` (stereo unspecified), for which the survival is 2% (active).
In the case of `CCCCN(CC)C(=O)CSc1nc2n[nH]c(C)c2c(=N)n1-c1cccc(OC)c1`, the survival was 120%.
The same measure for `CCc1ccc(CNc2ncc(-c3cccc(OC)c3)n2C)cc1`: 4% (active).
Regarding `Cc1ccc(OC(=O)c2snnc2C)cc1C`, the survival was 117%.
As for `CN(C)c1ccc(N/C=C(\C#N)c2nc3ccccc3[nH]2)cc1`, the survival is 118%.
In the case of `FC(F)(F)c1ccc2c(c1)ncc1c(-c3ccccc3)nn(-c3ccccc3)c12` it was 125%.
In the case of `CC(C)(C)OC(=O)N1CCC(c2c(C(=O)N3CCN(c4ncccn4)CC3)cnn2-c2ccc(F)cc2)CC1`, the survival is -1% (active).
Consider `COc1cc(C2c3c(-c4ccccc4O)n[nH]c3C(=O)N2Cc2ccco2)ccc1OCC(C)C` (stereo unspecified), for which the survival is 43%.
Turning to `CCCCn1c(=O)c2oc3ccccc3c2n(Cc2ccc(OC)cc2)c1=O`, the survival was 115%.
Regarding `CCOc1ccc2[nH]c(=O)c(-c3nc4cccc(C)n4c3NCc3ccco3)cc2c1`, the survival was 108%.
Consider `Cc1c(-c2nc(-c3ccc4c(c3)OCO4)no2)nnn1-c1ccc(C(C)C)cc1`, for which the survival is 73%.
As to `CC(C)(C)OC(=O)N1CCC(c2c(C(=O)NCc3ccc(F)cc3)cnn2-c2ccc(F)cc2)CC1`, the survival is -6% (active).
In the case of `Cc1cccc(NC(=O)c2ccc3oc(=O)c(S(=O)(=O)c4ccc(F)cc4)cc3c2)c1C` it was 127%; in that of `Cc1ccc2c(c1)-c1ncc(C(=O)c3cc(Br)ccc3O)cc1CO2`, 56%.
In the case of `Cc1ccccc1CN1C(=O)c2ccccc2Sc2ccc(C(=O)NC(C)c3ccccc3)cc21` (stereo unspecified), the survival was 81%.
For `CC(C)c1ccc(NC(=O)CN2C(=O)CSc3ccc(S(=O)(=O)N4CCCC4)cc32)cc1`, the survival is 91%.
The same measure for `Cc1ccc(C)c(N2CCN(S(=O)(=O)c3ccc(F)c(C(=O)Nc4ccc(Cl)cc4Cl)c3)CC2)c1`: 80%.
The same measure for `O=c1n(Cc2cccc(F)c2)c2ccccc2c2nc(-c3ccccc3)nn12`: 34%; for `Cc1ccccc1COC(=O)c1nn(-c2ccccc2)nc1N`: -9% (active); for `CCC(Sc1nc(-c2ccccc2F)nc2c1Cc1c(CO)cnc(C)c1O2)C(=O)Nc1cc(C)ccc1C` (stereo unspecified): 87%.
For the molecule `COc1cccc(-c2nnc(SCC(=O)N3CCc4ccccc43)o2)c1`, the survival was 69%.
Turning to `Cc1cccc(-c2nc(S(=O)(=O)c3ccc(Cl)cc3)c(N3CCCCCC3)o2)c1`, the survival is 41%.
Regarding `COC(=O)CNC(c1ccccc1)c1cc(Br)ccc1NC(=O)c1ccccc1` (stereo unspecified), the survival is 62%.
Consider `Cc1cc(C)cc(OCCn2c(C3CC(=O)N(c4ccccc4Cl)C3)nc3ccccc32)c1` (stereo unspecified), for which the survival is 97%.
With `CCC(C)n1c(SCC(=O)Nc2ccccc2C(=O)OC)nc2ccsc2c1=O` (stereo unspecified), the survival is -1% (active).
Consider `Cc1ccc(Cn2c(=O)n(CCc3ccccc3)c(=O)c3c(C)c(C)sc32)cc1`, for which the survival was 22% (active).
In the case of `CCOc1ccc(NC(=O)C2CCCN(c3ccc(Sc4ccc(C)cc4)nn3)C2)cc1` (stereo unspecified), the survival is 16% (active).
